ELG1 DNA repair: ELG1-dependent DNA repair inhibition; HEK293T ELG1-luciferase reporter, luminescence, 16 h; DNA damage induced by 5-fluorouridine; Potency, µM (highest dose often 46.1 µM), without a hit: top-dose activity change, negative = inhibition, usual class: inhibitors; actives 2.3% (n = 330,000); AID 504467; also: % is scaled to controls: 0 for no effect and ±100 for the full control effect; nearly all actives have a fitted effect of over 55% in size
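Step one: seed 2,000 cells per well. Step two: pin-transfer compound or DMSO alongside 5-fluorouridine. Step three: incubate 16 hr, 37 °C, 5% CO2. Step four: add ONE-Glo, wait 30 min, read luminescence.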
SW480 rerep: DNA re-replication induction in SW480 cells; SW480 DNA re-replication, Hoechst DNA content imaging, 48 h; Potency, µM (titrated, usually from 46.1 µM), inactives show top-dose re-replication activation, hits mostly activators; actives 1.8% (n = 340,000); AID 624297; also: % of control where 0% means no effect; nearly all actives have a fitted effect of over 55% in size
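250 cells/well; 23 nL cpd via pin tool; 48 hr, 37 C, 5% CO2; Hoechst 40 min; imager read of total nuclear intensity, ex 405/em 500-530 nm.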
RORg inh: inhibitors of mouse ROR gamma transcriptional activity. P51450. Drosophila S2 Gal4-RORgamma UAS-luciferase reporter, 20 h. Potency, µM (top dose mostly 53.6 µM), for the others: top-dose activity change, negative = inhibition, actives largely listed as inhibitors. actives 5.4% (n = 310,000). AID 2551; also: % is scaled to controls: 0 for no effect and ±100 for the full control effect; nearly all actives have a fitted effect of over 60% in size
Target sequence (P51450 whole entry, looked up, the tested form may be a part): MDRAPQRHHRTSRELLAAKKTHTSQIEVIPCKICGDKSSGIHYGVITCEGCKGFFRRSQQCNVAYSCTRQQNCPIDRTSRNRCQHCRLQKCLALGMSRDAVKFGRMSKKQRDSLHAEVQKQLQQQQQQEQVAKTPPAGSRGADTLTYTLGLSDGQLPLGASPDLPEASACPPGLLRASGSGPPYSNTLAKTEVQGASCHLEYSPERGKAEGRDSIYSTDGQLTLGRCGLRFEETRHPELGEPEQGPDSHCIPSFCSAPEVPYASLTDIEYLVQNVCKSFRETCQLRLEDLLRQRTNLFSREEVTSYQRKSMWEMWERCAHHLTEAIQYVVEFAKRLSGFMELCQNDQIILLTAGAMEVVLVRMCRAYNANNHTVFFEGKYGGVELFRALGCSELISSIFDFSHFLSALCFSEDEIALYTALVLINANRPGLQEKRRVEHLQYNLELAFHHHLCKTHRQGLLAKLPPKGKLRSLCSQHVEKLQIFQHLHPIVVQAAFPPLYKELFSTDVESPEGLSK
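Read-out: Photinus luciferase luminescence; inhibitors lower reporter signal. Insect Schneider cells with Gal4-ROR gamma fusion under metallothionein promoter, UAS reporter; 700 uM final copper sulfate induction, 20 hr, ambient temperature.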
Gal4-VP16 FLuc: counter-screen for ROR gamma inhibitors: Gal4-VP16 reporter; Drosophila S2 Gal4-VP16 UAS-luciferase, luminescence, 20 h; actives 3.5% (n = 310,000); Potency, µM (titrated, usually from 53.6 µM), inactives show at the top dose activity, negative = inhibition, usual class: inhibitors; AID 2546;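 also: Gal4-VP16 expression switched on by copper sulfate through the metallothionein promoter; % is scaled to controls: 0 for no effect and ±100 for the full control effect; nearly all actives have a fitted effect of over 50% in size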
MCF10A rerep: DNA re-replication induction in MCF 10a cells | MCF 10A DNA re-replication, Hoechst nuclear intensity, 48 h | Potency, µM (highest dose often 46.1 µM), inactives show at the highest dose activity, positive = re-replication, hits mostly activators | actives 2.9% (n = 350,000) | AID 624296; also: % of control where 0% means no effect; nearly all actives have a fitted effect of over 50% in size
* = called active by the depositor; u = inconclusive; x = no result given; [ ] = another dose, or the depositor's remark. Shown are actives, neighbours in structure and some others; about 10% of the full set was active somewhere. Calls follow the shape of the dose curve; as a rule, active = well fitted curve in the direction sought with a large enough effect; inconclusive = small, poorly fitted or top-dose-only effect, or another doubt; inactive = no such curve, though single readings can be large; an effect the other way counts as inactive or inconclusive. Potency is read from the fitted curve at half-maximal effect.

SMILES	ELG1 DNA repair	SW480 rerep	RORg inh	Gal4-VP16 FLuc	MCF10A rerep
COc1ccccc1-n1c(=O)oc2ccc(Cl)cc2c1=O	-15%	15%	u	u	6.5µM*
COc1ccc(CCNC(=O)c2c(O)c3ccccc3[nH]c2=O)cc1OC	14%	-9%	0%	2%	-3%
NC(=O)c1oc2ccccc2c1NC(=O)C1COc2ccccc2O1 (stereo not given)	u	-7%	-6%	u	5%
Cc1cccc2cc(CN(CC3CCCO3)C(=O)NC3CCCCC3)c(=O)[nH]c12 (stereo not given)	u	-13%	16%	-6%	0%
O=c1[nH]c(-c2ccccc2)nc2sc(-c3ccccc3)cc12	u	2.9µM*	1%	-4%	10µM*
CC(C)n1ncc2c(C(=O)Nc3cccc(C#N)c3)cc(C3CC3)nc21	u	-20%	x	x	23µM*
COc1ccc(N(C(=O)CCl)C(C(=O)NCCc2ccccc2)c2cccs2)cc1Cl (stereo not given)	u	u	11µM*	-82%	6.5µM*
C=CCN1C(=O)c2ccc(C(=O)N(C)CC(=O)Nc3ccc(OCC)c(OCC)c3)cc2C1=O	4%	-3%	x	x	1%
Cc1nc2ccccn2c1-c1csc(NCc2ccco2)n1	u	-8%	11µM*	u	10%
Cc1cc(Cl)ccc1OCc1nc(-c2ccc(O)cc2)n[nH]1	23%	1%	u	4.5µM*	17%
N#Cc1ccccc1OCC(=O)NC(=O)NCc1ccco1	u	-14%	22%	-5%	5%
CCOC(=O)N/N=C/c1cn(CCCOc2ccccc2)c2ccccc12	u	u	5%	-21%	12%
CCOC(=O)C1=C(C)N=c2s/c(=C\c3ccc(OCC(=O)O)cc3)c(=O)n2C1c1ccc(Cl)cc1 (stereo not given)	-5%	-56%[1.84 µM]	31%	-13%	18µM*
Cc1cc2[nH]c(=O)c(=O)[nH]c2cc1S(=O)(=O)Nc1cccc(Cl)c1	11%	1%	-1%	3%	1%
C/C(=N\Nc1cc(Cl)nc(C)n1)c1ccccc1	u	-3%	34%	-3%	6%
O=C(N/N=C\c1cn[nH]c1-c1ccc(Cl)cc1)c1cccs1	15%	8%	u	u	u
Cc1cccc(-n2ccnc2SCC(=O)Nc2nccs2)c1C	u	13%	u	10%	25%
Clc1ccc(-c2nc(-c3ccccn3)no2)cc1Cl	u	3%	-31%	-20%	-13%
O=C(O)c1cc(O)ccc1N=Nc1ccccc1	-25%	u	20%	6%	23µM*
CCn1c(C)nc2cc(C(=O)N3N=C(CCOC)CC3(O)C(F)(F)F)ccc21 (stereo not given)	-6%	-1%	u	35µM*	10%
CCC(=O)[C@]12O[C@@]3(C4C(=O)OCCC41)N(CC)C(C)=C(C(=O)OC)C(c1ccccc1)N3C2=O (stereo not given in full)	x	x	14%[10 µM]	-2%[10 µM]	x
Cc1cccc(Nc2nc(-c3cccs3)cs2)n1	u	-3%[9.22 µM]	u	u	28%
CCOc1cc(S(=O)(=O)NCc2cccs2)ccc1Cl	-6%	-1%	u	2%	-9%
COC(=O)c1nn(C23CC4CC(CC(C4)C2)C3)c2c1C(=O)N(c1ccc(Br)cc1)C2=O	-8%	0%	-13%	5.6µM*	-4%
COc1ccc(/C=N/NC(=O)c2ccc3ccccc3c2)cc1OS(=O)(=O)c1ccc(NC(C)=O)cc1	u	-17%	2%	-10%	-6%
SMILES	ELG1 DNA repair	SW480 rerep	RORg inh	Gal4-VP16 FLuc	MCF10A rerep
O=c1cc(C=NNc2ccc([N+](=O)[O-])cc2)[nH]c(=O)[nH]1	x	-2%	x	x	-5%
CC(C)CCNC(=O)c1cccc(Cl)c1	17%	-1%	21%	10%	-10%
c1ccc(CNc2ncncc2-c2ccoc2)cc1	x	x	2%	-2%	x
COc1ccc(N2C(=O)C(Cl)=C(Oc3cccc(OC)c3)C2=O)cc1	3%	15%	11µM*	u	3%
Oc1cccc2ccc(/C=C/c3cccs3)nc12	u	11µM*	13µM*	u	u
Cc1ccc(NN2C(=O)C=C(c3ccc(Cl)cc3)C2=O)cc1	u	u	7.1µM*	8.9µM*	15µM*
O=C1CCC([N+](=O)[O-])C(c2ccc(-c3ccccc3)cc2)N1 (stereo not given)	x	-20%	x	x	3%
COc1cc(O)c(C(CC(=O)N2CCCC(C)C2)c2ccc(N(C)C)cc2)c(OC)c1 (stereo not given)	6%	-21%[9.22 µM]	2µM*	-9%	-5%
Cn1cc(-c2nc3cnc(N4CCNCC4)nc3n(C)c2=O)c2ccccc21	x	x	10µM*	11µM*	x
COc1ccc(NC(=O)c2cc(-c3ccccn3)nc3ccccc23)cc1S(=O)(=O)N(C)C	u	-4%	x	x	u
NC(=O)c1sc2nc3c(c(-c4ccco4)c2c1N)CCCC3	9.2µM*	29%	4%	-11%	13%
COc1cc(/C=C/c2cc[n+](C)cc2)ccc1OCC(=O)Nc1ccccc1	u	18µM*	0%	-6%	7%
Cc1ccc(CN2CCN(Cc3cnc(N4CCOCC4)s3)CC2CCO)cc1 (stereo not given)	u	1%	-13%	1%	2%
Cc1cc(N2CCOCC2)nc2ccc(NC(=O)CCC(=O)N3CCC(C)CC3)cc12	u	-5%	0%	0%	0%
COc1ccc(S(=O)(=O)Nc2c(C)cc(C)cc2C)c2cccnc12	-6%	-14%	-14%	-3%	0%
O=[N+]([O-])c1ccc(-c2nc(-c3cccs3)c(-c3cccs3)[nH]2)cc1	21µM*	u	u	u	u
C[C@H](NCCC(c1ccccc1)c1ccccc1)c1ccccc1	x	x	-19%[16.9 µM]	-5%[17 µM]	x
CCOC(=O)C1CCN(C(=O)c2cc3c(-c4ccc(OC)c(OC)c4)nn(C)c3s2)CC1	u	-10%	1%	-6%	4%
O=C(N/N=C1\CC2CC=CC12)c1ccc(Br)cc1 (stereo not given)	0%	1%	11µM*	0%	1%
CCOC(=O)c1nn(C23CC4CC(CC(C4)C2)C3)c2c1C(=O)N(c1ccc(C)cc1)C2=O	1%	-9%	11µM*	7.1µM*	7%
CCN(CC)S(=O)(=O)c1cc([N+](=O)[O-])ccc1NNC(=O)Nc1ccc(F)cc1	u	-1%	61%	10%	23µM*
NC(=O)c1ccc2c(=O)n3c(-c4cc(Cl)c(N)c(Cl)c4)csc3nc2c1	10µM*	30%	-10%	-2%	u
CCOC(=O)C1=C(c2ccccc2)NC(SCC(=O)Nc2cccc(C)c2)=C(C#N)C1c1ccco1 (stereo not given)	u	18µM*	15%	-1%	u

Screening data (PubChem)
